Bioassay records (PubChem)
In the library only some 6% were active in any assay of this set; here they are far more common.
Chronic BCR inh = qHTS Assay to Find Inhibitors of Chronic Active B-Cell Receptor Signaling | Potency, µM (titrated, usually from 46.1 µM), without a hit: at the top dose activity change, negative = inhibition, most hits filed as inhibitors | hit rate 0.05% among 340,000 | ABC-DLBCL IkBa-CBG/CBR reporter, luminescence ratio, 4 h; active means well fitted inhibition curve with a large enough effect in the signal ratio, with a control signal flat, not every such curve was filed as active; inconclusive means small, poorly fitted or top-dose-only effect, or effect the other way, or a change in a side signal; the % refers to the signal ratio;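 further: potency means the concentration at half of the fitted maximal effect; plate controls were basal doxycycline-induced cells for no effect and cells given 10 µM MG132 for full effect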
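TMD8 ABC-DLBCL cells carrying doxycycline-inducible green luciferase fused to IkappaBalpha plus unfused red luciferase were exposed to compounds (up to 46 uM) for 4 hrs at 37C. Activity came from the overlap-corrected green/red luminescence ratio.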
D1 antagonist = Antagonist of Human D 1 Dopamine Receptor: qHTS | activity change, negative = inhibition, % at 10 µM | HEK293 TREx D1 cells, calcium flux, dopamine EC80; hits give low values | D(1A) dopamine receptor (Homo sapiens), P21728 | hit rate 3.2% among 360,000; in the data active means activity change below about -30%; further: on the % scale 0 is the no-effect control and ±100 the full control effect
Target sequence (P21728 whole entry, looked up): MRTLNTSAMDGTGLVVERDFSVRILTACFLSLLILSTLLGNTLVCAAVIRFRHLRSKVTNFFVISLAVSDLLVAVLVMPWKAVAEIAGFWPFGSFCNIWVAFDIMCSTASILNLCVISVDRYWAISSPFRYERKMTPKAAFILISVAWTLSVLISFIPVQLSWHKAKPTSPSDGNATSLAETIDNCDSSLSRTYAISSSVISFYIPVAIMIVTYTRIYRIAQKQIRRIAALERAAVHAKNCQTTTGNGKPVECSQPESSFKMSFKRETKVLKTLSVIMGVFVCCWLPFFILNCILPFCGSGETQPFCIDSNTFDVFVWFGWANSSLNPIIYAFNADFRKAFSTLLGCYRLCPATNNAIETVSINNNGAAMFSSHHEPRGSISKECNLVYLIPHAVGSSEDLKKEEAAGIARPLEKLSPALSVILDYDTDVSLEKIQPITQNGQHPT
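Tetracycline-induced HEK293 T-REx cells with force-coupled D1 receptor were loaded with a no-wash calcium dye. Compound was added after a 10 s baseline and read kinetically for 180 s; EC80 dopamine was then added and calcium flux followed another 180 s.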
D1 ag = Allosteric Agonists of the Human D1 Dopamine Receptor: qHTS | hit rate 1% among 360,000 | HEK293 T-REx D1 cells, calcium flux, agonist mode | AID 504660, 2011 | D(1A) dopamine receptor (Homo sapiens), P21728 | activation, % at 2 µM; in the data active means activation above about 30%; further: 0% is about no effect
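Tetracycline-induced HEK293 TREx D1 cells, force-coupled to calcium signalling, were dye-loaded with a no-wash calcium kit. Compound was pin-added after a 10 s baseline. Fluorescence was read kinetically at 1 cycle/s for 180 s, with calcium rises flagged as agonism.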
DRD3 agonist = qHTS of D3 Dopamine Receptor Agonist: qHTS; D(3) dopamine receptor (Homo sapiens), P35462; D3R DiscoveRx beta-arrestin cells, luminescence, 90 min; max activation, %; hit rate 0.58% among 410,000; AID 652048, 2013; in the data active means max activation above about 30%; further: 0% is about no effect
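Cells at 1500/well, incubated overnight, then treated with pinned compounds (dopamine as control) for 90 min at 37 degrees C. DiscoveRx reagent added for 30 - 60 minutes at room temperature; luminescence read.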
D1 potentiator = Potentiators of Human D1 Dopamine Receptor: qHTS; D(1A) dopamine receptor (Homo sapiens), P21728; potentiation, % at 10 µM; hit rate 0.036% among 360,000; HEK293 TREx D1 cells, calcium flux, dopamine EC20 potentiation; AID 504651, 2011; in the data active means potentiation above about 30%; further: 0% is about no effect
D3 antag = qHTS of D3 Dopamine Receptor Antagonist: qHTS; D(3) dopamine receptor (Homo sapiens), P35462; D3R cells, DiscoveRx beta-arrestin luminescence, antagonist mode; hits give low values; max response, negative = inhibition, %; hit rate 2.5% among 360,000; AID 652054, 2013; in the data active means max response below about -50%; inconclusive means no clear call, values can overlap the other calls; further: on the % scale 0 is the no-effect control and ±100 the full control effect
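Cells plated overnight at 1500 cells/well, then exposed to library compounds with dopamine controls for 90 minutes at 37 degrees C. DiscoveRx reagent added for 30–60 minutes at room temperature; luminescence read, quantitative HTS format.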
An asterisk follows results filed as active.

Results for CC(=O)Nc1ccc(Nc2nc(-c3ccccc3)nc3ccccc23)cc1 ?
Chronic BCR inh: inconclusive; D1 antagonist: -2; D1 ag: 1; DRD3 agonist: -9; D1 potentiator: -4; D3 antag: 69

What do the screens show for `Cc1c(/C=N/NC(=O)c2ccccc2O)c2ccccn2c1C(=O)c1ccc(F)cc1`?
Chronic BCR inh: inconclusive; D1 antagonist: -25; D1 ag: 8; DRD3 agonist: 31*; D1 potentiator: -7; D3 antag: 13

Results for O=c1[nH]ncc2c3ccccc3n(Cc3ccccc3F)c12 ?
Chronic BCR inh: -2%; DRD3 agonist: -9; D3 antag: -60*

How did CCC(C)(C)c1ccc(OCCCC[n+]2cccc(C)c2)c(C(C)(C)CC)c1 do in these assays?
Chronic BCR inh: 0%; D1 antagonist: -15; D1 ag: 169*; DRD3 agonist: -6; D1 potentiator: -7; D3 antag: -2

How did Cc1ccc(-n2nnc3c(=O)n(CC(=O)N4CCOCC4)cnc32)cc1 do in these assays?
Chronic BCR inh: 9%; D1 antagonist: 5; D1 ag: -3; DRD3 agonist: -8; D1 potentiator: 1; D3 antag: -53*

Results for O=C(Nc1ccccc1C(=O)OCC(=O)c1c[nH]c2ccccc12)c1ccco1 ?
Chronic BCR inh: -9%; D1 antagonist: -11; D1 ag: 3; DRD3 agonist: 35*; D1 potentiator: -2; D3 antag: 19

Results for COc1ccc(C2=NNC(c3cccs3)=Nc3ccc(OC)cc32)cc1 ?
Chronic BCR inh: inconclusive; D1 antagonist: -39*; D1 ag: -1; DRD3 agonist: -3; D1 potentiator: 1; D3 antag: 11

What do the screens show for `CC1(C(=O)Nc2ccccc2)Cc2c(-c3cccc(C(F)(F)F)c3)ccnc2O1` (stereo not given)?
DRD3 agonist: 3; D3 antag: -20

How did COc1ccc(CC(=O)OCC(=O)N2CCN(S(=O)(=O)c3ccc(C)cc3C)CC2)cc1OC do in these assays?
Chronic BCR inh: -2%; D1 antagonist: -13; D1 ag: 13; DRD3 agonist: -5; D1 potentiator: -2; D3 antag: -21

Results for CCN(CCNC(=O)C1CCCN(Cc2nc(-c3ccc(OC)cc3)oc2C)C1)c1ccccc1 (stereo not given) ?
Chronic BCR inh: -1%; D1 antagonist: 0; D1 ag: -1; DRD3 agonist: -1; D1 potentiator: 4; D3 antag: 11

Results for Cn1nc(C(=O)NNC(=O)COc2ccccc2)c2ccccc2c1=O ?
Chronic BCR inh: 1%; D1 antagonist: -35*; D1 ag: 0; DRD3 agonist: -1; D1 potentiator: 1; D3 antag: inconclusive

How did COc1ccc(Nc2nc(NCc3ccco3)nc(N/N=C/c3ccccc3F)n2)cc1 do in these assays?
Chronic BCR inh: -3%; D1 antagonist: -42*; D1 ag: 2; DRD3 agonist: -7; D1 potentiator: -6; D3 antag: -54*

How did Cc1cc(C)n(Cc2ccccc2Cl)n1 do in these assays?
Chronic BCR inh: -7%; D1 antagonist: -47*; D1 ag: 0; DRD3 agonist: 1; D1 potentiator: -3; D3 antag: 2

What do the screens show for `COC(=O)[C@]12CCCCC=C1N(Cc1cccc3ccccc13)C(=O)[C@H](CC(=O)NCc1cccs1)C2`?
DRD3 agonist: -6; D3 antag: -10

How did O=C(CCN1C(=O)C2C3C=CC(C4CC34)C2C1=O)Oc1cccc2cccnc12 (stereo not given) do in these assays?
Chronic BCR inh: -9%; D1 antagonist: 6; D1 ag: 1; DRD3 agonist: -52; D1 potentiator: -3; D3 antag: -68*

How did O=C(NCCCN1CCOCC1)c1cccc(S(=O)(=O)N2CCN(c3ccccc3)CC2)c1 do in these assays?
Chronic BCR inh: -2%; D1 antagonist: -1; D1 ag: 2; DRD3 agonist: -20; D1 potentiator: 1; D3 antag: -24
